Only some compounds are listed: those with a hit (about 3.8% of all), similar ones and a draw of the others.
VDR inh: Inhibitors of the vitamin D receptor (VDR): qHTS; VDR-SRC2-3 peptide fluorescence polarization, 2 h; Potency, µM, for inactives: max response, negative = inhibition, usual class: inhibitors; AID 504847, 2011; hit rate 0.93% among 400,000
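Inhibition of the VDR/SRC2-3 peptide interaction is quantified by fluorescence polarization. Compounds (23 nl, pintool) incubate with the reagents for 2 hours at ambient room temperature.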
KAT2A inh: qHTS Assay for Inhibitors of GCN5L2. Histone acetyltransferase KAT2A (Homo sapiens), Q92830. GCN5L2 HAT assay, ThioGlo1 CoA-SH fluorescence. Potency, µM (doses to about 58.9 µM), for inactives: top-dose activity change, negative = inhibition, most hits filed as inhibitors. hit rate 0.21% among 390,000. AID 504327, 2011
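GCN5L2 (20nM final) in 50mM HEPES, 0.1mM EDTA pH 7.5, 0.01% Tween-20 was preincubated 15 min at room temperature with compound, then given ThioGlo1 (50uM), H3(1-25) peptide (75uM) and acetyl-CoA (70uM); CoA-thiol fluorescence (Ex340/Em540) was read at 0 and 20 min.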
rTrxR1 inhibitor: qHTS Assay for Inhibitors of Mammalian Selenoprotein Thioredoxin Reductase 1 (TrxR1): qHTS; Thioredoxin reductase 1, cytoplasmic (Rattus norvegicus), O89049; recombinant rTrxR1, NADPH fluorescence consumption, selenite substrate; Potency, µM (doses to about 114 µM), inactives show top-dose activity change, negative = inhibition, hits mostly inhibitors; hit rate 1% among 390,000; further: nearly all actives have a fitted effect of over 65% in size
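Rat TrxR1 (90 nM in the dispensed reagent) was pre-reduced with 400 uM NADPH for 5 min at room temperature, then incubated with compound for 15 min. After 400 uM selenite was added, NADPH fluorescence (Ex 340/Em 450 nm) was followed for 8 min.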
GLS inhibitor: qHTS for Inhibitors of Glutaminase (GLS). AID 624170, 2012. Potency, µM (titrated, usually from 45.5 µM), inactives show top-dose activity change, negative = inhibition, actives largely listed as inhibitors. hit rate 0.21% among 410,000. GLS enzymatic activity, qHTS titration. Glutaminase kidney isoform, mitochondrial (Homo sapiens), O94925
Target sequence (O94925 whole entry, looked up, canonical isoform): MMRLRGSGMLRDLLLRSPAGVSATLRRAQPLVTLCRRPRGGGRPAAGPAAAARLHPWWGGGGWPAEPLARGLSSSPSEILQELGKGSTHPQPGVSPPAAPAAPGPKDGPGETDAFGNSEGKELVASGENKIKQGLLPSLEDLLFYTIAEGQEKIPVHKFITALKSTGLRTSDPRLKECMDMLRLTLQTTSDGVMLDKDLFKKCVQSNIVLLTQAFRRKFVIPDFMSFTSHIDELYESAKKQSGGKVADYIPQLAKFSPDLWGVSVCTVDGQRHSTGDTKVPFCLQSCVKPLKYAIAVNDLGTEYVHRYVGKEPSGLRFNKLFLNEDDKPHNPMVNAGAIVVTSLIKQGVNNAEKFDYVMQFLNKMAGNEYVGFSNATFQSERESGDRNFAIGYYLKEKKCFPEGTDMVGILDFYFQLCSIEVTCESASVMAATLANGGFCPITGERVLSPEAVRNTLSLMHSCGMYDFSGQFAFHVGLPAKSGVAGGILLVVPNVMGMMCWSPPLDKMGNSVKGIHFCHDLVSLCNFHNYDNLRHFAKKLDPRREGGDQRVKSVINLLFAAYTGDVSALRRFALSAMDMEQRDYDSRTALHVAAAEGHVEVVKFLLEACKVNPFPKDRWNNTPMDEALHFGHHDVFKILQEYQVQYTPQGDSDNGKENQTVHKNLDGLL
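Human kidney-isoform GLS in 45 mM KH2PO4 pH 8.2, 0.02% Tween-20, with compound, started with 1mM L-Glutamine (added stock). Glutamate oxidase/HRP/Amplex red coupled fluorescence read at start and after 30 min at RT.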
TrxR1 substrate: qHTS Assay for Substrates of Mammalian Selenoprotein Thioredoxin Reductase 1 (TrxR1): qHTS; Thioredoxin reductase 1, cytoplasmic (Rattus norvegicus), O89049; purified TrxR1 substrate turnover, NADPH consumption readout; Potency, µM (doses to about 114 µM), for the others: top-dose activity change, negative = substrate turnover; hit rate 0.01% among 390,000; AID 588456, 2011; further: nearly all actives have a fitted effect of over 50% in size
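Rat TrxR1, dispensed at 90 nM, was prereduced with 400 uM NADPH (final) for 5 min at ~22 deg C, then incubated with compound 15 min before 400 uM selenite. A first-read NADPH fluorescence drop versus no-compound background flagged substrates.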
Sfp inh: qHTS Assay for Inhibitors of Bacillus subtilis Sfp phosphopantetheinyl transferase (PPTase) | 4'-phosphopantetheinyl transferase ffp (Bacillus subtilis), Q9F4F7 | Biochemical Sfp PPTase activity, qHTS | Potency, µM, for the others: largest response in the series, negative = inhibition, actives largely listed as inhibitors | hit rate 3.5% among 310,000 | AID 1490, 2009;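 further: the enzyme is Sfp with the accession as filed and its product quenches rhodamine fluorescence; 0% = enzyme reaction without inhibitor and -100% = no enzyme wells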
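Reaction rates are the 30-min fluorescence difference (ex 525, em 598 nm) in wells containing 15 nM Sfp, 5 uM rhodamine-CoA and 12.5 uM BHQ-2-YbbR at pH 7.6 with 10 mM MgCl2.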
* hit, by the source's call; [ ] = dose if it differs, or a comment. The call rests on the fitted dose curve; in most records, active means well fitted curve in the direction sought with a large enough effect; inconclusive means small, poorly fitted or top-dose-only effect, or another doubt; inactive means no such curve, though single readings can be large; an effect the other way counts as inactive or inconclusive. Unless noted, on the % scale 0 is the no-effect control and ±100 the full control effect; potency means the concentration at half of the fitted maximal effect.

How did CC1(C(=O)NS(=O)(=O)Cc2ccccc2)CCN1C(=O)C/C=C/c1ccccc1 (stereo not drawn) do in these assays?
GLS inhibitor: 10.2%

What do the screens show for `O=C(Oc1ccc(=O)n(-c2ccccc2)n1)c1ccc(Cl)cc1`?
VDR inh: -0.1%; KAT2A inh: -10.8%; rTrxR1 inhibitor: inconclusive; GLS inhibitor: 23.9%; TrxR1 substrate: 6.3%[57.1 µM]; Sfp inh: 89.1µM*

How did CC[C@H](C)[C@H](N)C(=O)N[C@@H](CCCCN)C(=O)N[C@H](C(=O)N[C@@H](C)C(=O)N[C@H](C(=O)O)C(C)C)C(C)C do in these assays?
VDR inh: 23.0%; KAT2A inh: -20.7%; Sfp inh: 0.1%

What do the screens show for `COc1ccc(C(C)=O)cc1COC(=O)Cc1cc(OC)c(OC)c(OC)c1`?
VDR inh: -0.7%; KAT2A inh: -3.6%; rTrxR1 inhibitor: 39.8µM*; GLS inhibitor: -7.0%; TrxR1 substrate: 4.0%; Sfp inh: 10.9%

What do the screens show for `O=Cc1ccc(-c2ccc(C(=O)O)cc2)o1`?
VDR inh: -10.7%; KAT2A inh: -2.2%; rTrxR1 inhibitor: 16.7%[57.1 µM]; GLS inhibitor: 2.9%; TrxR1 substrate: 4.1%[57.1 µM]; Sfp inh: -13.9%

How did Cc1[nH]n(-c2ccccc2)c(=S)c1C=Nc1ccc([N+](=O)[O-])cc1 do in these assays?
VDR inh: 39.8µM*; KAT2A inh: 7.94µM*; rTrxR1 inhibitor: inconclusive; GLS inhibitor: -1.0%; TrxR1 substrate: -14.3%; Sfp inh: 6.31µM*

Results for Cn1nc(C(=O)N2CCCC2)c2ccccc2c1=O ?
VDR inh: -10.3%; KAT2A inh: -17.9%; rTrxR1 inhibitor: 16.2%[57.1 µM]; GLS inhibitor: -1.6%; TrxR1 substrate: 5.9%[57.1 µM]; Sfp inh: 20.5%

How did CCCCNCCOCCSc1ccc(Cl)cc1 do in these assays?
VDR inh: 13.3%; KAT2A inh: 19.1%; rTrxR1 inhibitor: 11.2%; GLS inhibitor: 0.2%; TrxR1 substrate: 5.4%; Sfp inh: -10.2%

Results for O=C(NCCCN1CCCCC1)c1ccc2c(=O)n(CCc3ccccc3)c(=O)[nH]c2c1 ?
VDR inh: -3.6%; KAT2A inh: -0.5%; rTrxR1 inhibitor: -15.5%; GLS inhibitor: 0.5%; TrxR1 substrate: 4.7%; Sfp inh: 0.8%

What do the screens show for `CS(=O)(=O)Nc1cccc(-c2cn3c(n2)SCC3)c1`?
VDR inh: inconclusive; KAT2A inh: -3.5%; rTrxR1 inhibitor: 31.6µM*; GLS inhibitor: 15.0%; TrxR1 substrate: -11.7%; Sfp inh: 9.3%

What do the screens show for `CCOC(=O)c1ccc(-n2c(CN(CC)CC)nc3ccc([N+](=O)[O-])cc3c2=O)cc1`?
VDR inh: inconclusive; KAT2A inh: -10.9%; rTrxR1 inhibitor: inconclusive; GLS inhibitor: -17.9%; TrxR1 substrate: 0.5%; Sfp inh: 22.4µM*

Results for N#Cc1c(N)nc2c(c1-c1ccco1)CCCCC2 ?
VDR inh: 4.4%; rTrxR1 inhibitor: -7.1%; GLS inhibitor: -1.1%; TrxR1 substrate: 37.0%

Results for O=C1/C(=C/c2ccccn2)SC(=S)N1Nc1ncc(C(F)(F)F)cc1Cl ?
VDR inh: 28.2µM*; rTrxR1 inhibitor: inconclusive; GLS inhibitor: -4.2%; TrxR1 substrate: -18.2%

Results for COc1ccccc1CNC(=O)CSc1ccc(C(=O)Nc2ccccc2OC)cc1[N+](=O)[O-] ?
VDR inh: 7.9%; KAT2A inh: -8.1%; rTrxR1 inhibitor: -7.6%; GLS inhibitor: -2.3%; TrxR1 substrate: -0.7%; Sfp inh: 50.1µM*

What do the screens show for `Oc1ccc(/C=N/Nc2ccc(Cl)nn2)cc1O`?
VDR inh: -1.8%; KAT2A inh: 4.0%; rTrxR1 inhibitor: -6.5%; GLS inhibitor: 0.5%; TrxR1 substrate: -7.7%; Sfp inh: 79.4µM*

Results for CC(CN1CCN(CC(C)C(=O)c2ccccc2)CC1)C(=O)c1ccccc1 (stereo not drawn) ?
VDR inh: -2.7%; rTrxR1 inhibitor: 9.7%[57.1 µM]; GLS inhibitor: -5.0%; TrxR1 substrate: -10.1%

Results for CN1N/C(=C\c2ccccc2)N=C2C(=O)N(C)C(=O)N=C21 ?
VDR inh: 50.1µM*; rTrxR1 inhibitor: 14.1µM*; TrxR1 substrate: 10µM*

What do the screens show for `N#CC1=C(N)N(c2ccc(F)cc2)C2=C(C1c1ccc(O)cc1)S(=O)(=O)CC2` (stereo not drawn)?
VDR inh: 3.6%; KAT2A inh: -21.0%; rTrxR1 inhibitor: 7.94µM*; GLS inhibitor: -18.5%; TrxR1 substrate: 8.6%[57.1 µM]; Sfp inh: -91.9%

How did Cc1ccc(/C=C/C(=O)NCc2ccncc2)cc1 do in these assays?
VDR inh: -19.6%; KAT2A inh: -0.2%; rTrxR1 inhibitor: -16.0%; GLS inhibitor: -1.8%; TrxR1 substrate: -12.2%; Sfp inh: 15.3%

How did COCCN(CCOC)C(=O)C1CCN(c2ccc(S(=O)(=O)N3CCOCC3)cc2[N+](=O)[O-])CC1 do in these assays?
VDR inh: 3.4%; KAT2A inh: -3.0%; rTrxR1 inhibitor: -6.7%; GLS inhibitor: -13.2%; TrxR1 substrate: -3.3%

Results for CN1CCCN(C2C3CC4CC(C3)CC2C4)CC1 (stereo not drawn) ?
VDR inh: -4.0%; KAT2A inh: 0.0%; rTrxR1 inhibitor: -29.3%[57.1 µM]; GLS inhibitor: 25.8%; TrxR1 substrate: 12.0%[57.1 µM]; Sfp inh: 79.4µM*

Results for COc1ccccc1-n1c(-c2cccnc2)n[nH]c1=S ?
VDR inh: 5.2%; KAT2A inh: 1.7%; rTrxR1 inhibitor: -31.6%[57.1 µM]; GLS inhibitor: 1.0%; TrxR1 substrate: 1.9%[57.1 µM]; Sfp inh: 50.1µM*

How did COc1ccc(NC(=S)NCCCN2CCCC2=O)c(OC)c1 do in these assays?
VDR inh: -7.3%; KAT2A inh: 25.3%; rTrxR1 inhibitor: 8.4%[57.1 µM]; GLS inhibitor: 0.0%; TrxR1 substrate: 5.0%[57.1 µM]; Sfp inh: 39.8µM*
